An excerpt weighted towards active compounds, which were near 11% of everything screened.
IMPase inh – IMPase inhibition in cells. AID 901. inhibition (IP1 accumulation), % at 46.1 µM. 120,000 tested, under 10 active. P97697. CHO-M1 cells, IP1 accumulation, HTRF TR-FRET ratio; active = well fitted curve in the direction sought with a large enough effect in the signal ratio, not every such curve was filed as active; inconclusive = small, poorly fitted or top-dose-only effect, or a change in a side signal; inactive = no such curve, though single readings can be large or run the other way; the % refers to the signal ratio;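 note: cells stimulated with carbachol in lithium chloride buffer; plate controls were DMSO basal wells for no effect and reference inhibitor wells for full effect; higher means more IMPase inhibition seen as more IP1 and lower FRET ratio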
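Elevated IP1 in lysates lowers TR-FRET signal (665/620 ratio and 620 channel reported). Cells were CHO-M1, given carbachol (50 uM as added) plus 50mM LiCl, pH 7.4, 30 min, 37C; compounds titrated up to 46 uM; AC50 by Hill equation.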
ALOX12 inhib – blocks human 12-lipoxygenase activity; purified 12-hLO, xylenol orange hydroperoxide absorbance; Potency, µM (doses to about 57.1 µM), inactives show at the top dose activity change, negative = inhibition, usual class: inhibitors; 150,000 compounds, 0.12% hits; AID 1452; note: potency is the fitted concentration of half-maximal effect; nearly all actives have a fitted effect of over 55% in size
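Hydroperoxide output read as Fe(III)-xylenol orange absorbance, 573-to-405 nm ratio, after 30 min reaction with 40 uM arachidonic acid. Enzyme: 150 nM purified human 12hLO, 15 min compound preincubation; 25 mM Hepes pH 7.0, room temperature.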
ALDH1A1 block – blocks purified human ALDH1A1 activity; P00352; Purified ALDH1A1, NADH fluorescence, propionaldehyde substrate; Potency, µM (top dose mostly 75.3 µM), without a hit: at the top dose activity, negative = inhibition, hits mostly inhibitors; 220,000 compounds, 7.3% hits; AID 1030; active = well fitted inhibition curve with a large enough effect, not every such curve was filed as active; inconclusive = small, poorly fitted or top-dose-only effect, or another doubt; inactive = no such curve, though single readings can be large or run the other way;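 note: potency is the fitted concentration of half-maximal effect; plate controls were no enzyme wells and a reference inhibitor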
Target sequence (P00352 whole entry, looked up): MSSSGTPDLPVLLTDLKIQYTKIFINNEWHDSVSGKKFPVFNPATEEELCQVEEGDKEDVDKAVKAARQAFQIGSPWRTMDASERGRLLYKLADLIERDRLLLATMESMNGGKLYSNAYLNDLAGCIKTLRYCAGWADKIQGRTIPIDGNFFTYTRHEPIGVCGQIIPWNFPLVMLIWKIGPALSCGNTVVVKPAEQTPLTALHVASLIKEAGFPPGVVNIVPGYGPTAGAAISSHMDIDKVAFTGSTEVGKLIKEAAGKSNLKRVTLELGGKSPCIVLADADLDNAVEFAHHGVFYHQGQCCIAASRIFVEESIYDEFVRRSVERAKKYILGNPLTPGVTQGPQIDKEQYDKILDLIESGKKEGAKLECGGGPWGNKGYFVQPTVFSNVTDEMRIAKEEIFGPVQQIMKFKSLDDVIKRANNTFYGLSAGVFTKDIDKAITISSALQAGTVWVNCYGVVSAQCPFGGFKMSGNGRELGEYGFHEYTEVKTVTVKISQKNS
IMPase Li cell – membrane-permeable IMPase blocker, potentiated with lithium; CHO-M1 cells, IP1 TR-FRET (IP-One), carbachol + lithium; Potency, µM (top dose mostly 59.4 µM), for inactives: at the top dose activity, negative = IMPase inhibition, usual class: inhibitors; 210,000 compounds, 0.35% hits; AID 1457;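 note: IP1 builds up when IMPase is blocked and the TR-FRET signal falls; potency is the fitted concentration of half-maximal effect; plate controls were basal vehicle for no effect and high inhibitor control for full effect; nearly all actives have a fitted effect of over 50% in size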
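Concentration–response in CHO-M1 cells, lithium-potentiated; 30 min at 37C. IP1 detected by competitive TR-FRET after 10 min lysis at RT. Hill-fitted AC50.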
HPGD inh – HPGD (human) dehydrogenase inhibition; purified HPGD, NADH fluorescence kinetic, PGE2 substrate; P15428; 150,000 compounds, 4.3% hits; Potency, µM, for the others: at the top dose activity change, negative = inhibition, actives largely listed as inhibitors; active = well fitted inhibition curve with a large enough effect, not every such curve was filed as active; inconclusive = small, poorly fitted or top-dose-only effect, or another doubt; inactive = no such curve, though single readings can be large or run the other way; note: potency is the fitted concentration of half-maximal effect
Target sequence (P15428 whole entry, looked up): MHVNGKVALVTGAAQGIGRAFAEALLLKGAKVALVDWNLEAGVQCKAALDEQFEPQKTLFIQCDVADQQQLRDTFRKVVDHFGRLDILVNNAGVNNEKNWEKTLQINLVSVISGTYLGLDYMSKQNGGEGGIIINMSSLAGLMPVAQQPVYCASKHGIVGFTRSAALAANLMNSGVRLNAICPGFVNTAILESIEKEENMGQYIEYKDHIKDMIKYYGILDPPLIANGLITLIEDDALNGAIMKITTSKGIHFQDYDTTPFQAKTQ
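20 nM HPGD preincubated 15 min at room temperature with compound in 50 mM Tris-HCl pH 8, 0.01% Tween 20. Started with 1 mM NAD+ and 30 uM prostaglandin E2; NADH fluorescence (360/450 nm) read 5 times over 30-s intervals, last minus first.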
PNC assembly inh – inhibitors of perinucleolar compartment assembly; PC3M PTB-GFP, PNC prevalence imaging, 16 h; active compounds read low; activity change (PNC), negative = inhibition, % at 10 µM; 140,000 compounds, 3.1% hits;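 active = readout at or below -70, meaning at least 70% loss of cells showing the perinucleolar compartment, a nuclear body marking cancer cells; inconclusive = readout between -30 and a set limit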;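 note: plate controls were DMSO wells for no effect and camptothecin positive control wells for full effect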
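Read-out is percentage of cells bearing a perinucleolar compartment, from automated 20x imaging of fixed, Hoechst-stained PC3M PTB-GFP cells. Cells were seeded 4 h, then exposed 16 h to compound (23 nl of library stock) in duplicate plates.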
* marks the source's active call; other numbers are inactive results; ? = inconclusive; · = no result shown; [ ] = dose if it differs, or a comment. Unless noted, calls come from the whole dose curve; as a rule, active = well fitted curve in the direction sought with a large enough effect; inconclusive = small, poorly fitted or top-dose-only effect, or another doubt; inactive = no such curve, though single readings can be large; an effect the other way counts as inactive or inconclusive. Unless noted, % is set by controls: 0 for no effect and ±100 for the full control effect.

SMILES	IMPase inh	ALOX12 inhib	ALDH1A1 block	IMPase Li cell	HPGD inh	PNC assembly inh
CC(C)N1CC2=C(OC(N)=C(C#N)C2c2cccnc2)/C(=C/c2cccnc2)C1 (centres undefined)	-1	-16%	-9%	0%[38.3 µM]	-17%	-7
O=c1nc(/C=C/c2cccn2-c2ccc([N+](=O)[O-])cc2)cc(C(F)(F)F)[nH]1	·	·	-1%	-7%	·	·
Cc1ccc(-n2nc(C)c3c2OC(N)=C(C#N)C3c2ccoc2)cc1 (centres undefined)	32	?	0.89µM*	-2%[38.3 µM]	-28%	-10
CSc1sc(C(=O)NN)c2c1C1(CCC2)SCCS1	·	·	0.45µM*	·	·	·
Cc1ccc(S(=O)(=O)Nc2ccc(S(=O)(=O)Nc3cc(C)nc(C)n3)cc2)cc1	·	·	4µM*	-1%	·	·
Cc1ccc(S(=O)(=O)N(CCCO)CC(O)CON=C2c3ccccc3-c3ccccc32)cc1 (centres undefined)	2	-5%	8.9µM*	11%	-9%	32
COc1ccccc1NC1=C(N2CCCCC2)C(=O)c2ccccc2C1=O	9	-3%	10µM*	17%	-4%	-85*
Cc1ccc(-c2ccc(SCC(=O)N3CCc4ccccc43)nn2)cc1	1	3%	5%	12%	-10%	-83*
COc1ccc(Cl)cc1-n1c(N)c(C(N)=O)sc1=S	-2	-6%	?	2%[38.3 µM]	28µM*	3
Cc1cccc(NC(=O)Cn2cnc3sc(C)c(S(=O)(=O)N4CCC(C)CC4)c3c2=O)n1	6	5%	-7%	-25%	-14%	-100*
C=CCn1c(SCC(=O)c2cccs2)nnc1-c1cccc(OC)c1	16	-15%	?	9%[38.3 µM]	20µM*	13
COc1ccc(NC(=O)CN2CCN(CC(=O)Nc3ccc4c(c3)OCO4)CC2)cc1	-1	0%	6.3µM*	25%[38.3 µM]	-5%	?
CC(CCO)Nc1nc2c(c(=O)n(C)c(=O)n2C)n1Cc1ccc(Br)cc1 (centres undefined)	6	·	·	·	·	·
CC(=O)c1ccc(-c2ccc(-c3cc(=O)oc4c(C(C)C)ccc(C)c34)cc2)cc1	·	-4%[0.00818 µM]	11%	14%	-23%	·
CCN(CC)C(=O)C1CCCN(c2ccccc2[N+](=O)[O-])C1 (centres undefined)	·	·	13µM*	10%	·	·
CCOC(=O)C1(CCc2ccccc2)CCN(C(=O)CCc2cnccn2)CC1	·	·	?	12%	·	·
CCOc1ccc(Cc2noc3c2C(=O)CCC3)cc1OCC	·	·	6%	1%	·	·
Cc1ccccc1-c1n[nH]c(=S)n1/N=C/c1c(C)nn(-c2ccccc2)c1C	-5	1%	-4%	32%	3.5µM*	?
Cc1cc(=O)oc2cc(OCC(=O)N3CCCc4ccccc43)ccc12	0	-1%	22µM*	23%[38.3 µM]	?	-19
COc1cc(C)nc(N2CCCC(C(=O)Nc3cccc(Cl)c3Cl)C2)n1 (centres undefined)	0	-1%	6%	12%[38.3 µM]	-10%	-87*
CCN(CC)CCN(C)C(=O)CCc1nnc(-c2ccc(C)s2)o1	·	·	-92%	21%	·	·
O=C1Oc2ccccc2C(=O)/C1=C\N1C(=O)N/C(=C\c2ccccc2O)C1=O	·	-3%[11.4 µM]	?	1%	-8%	·
COc1cccc(CN(C)CC(=O)Nc2ccccc2C(C)C)c1	·	·	20µM*	19%	·	·
CCN1CCN(C(=S)c2ccc(OC)cc2)CC1	·	·	-14%	7%	·	·
Cc1cccc(-n2c(-c3ccncc3)n[nH]c2=S)c1C	·	·	?	3%	·	·
SMILES	IMPase inh	ALOX12 inhib	ALDH1A1 block	IMPase Li cell	HPGD inh	PNC assembly inh
COC(=O)c1ccccc1NC(=O)CSCC(=O)Nc1ccccc1OC	9	1%	6%	2%[38.3 µM]	-4%	33
Cc1ccc(CCc2nnc(SCC(=O)Nc3cc(Cl)ccc3Cl)n2-c2ccccc2)o1	·	1%	25µM*	7%	-4%	-8
COc1ccc(NC(=O)CSc2nnnn2C)c([N+](=O)[O-])c1	·	·	28µM*	15%	·	·
O=C1N=C(N2CCOCC2)S/C1=C/c1ccc(-c2ccc(F)cc2)o1	·	·	-1%	11%	·	·
CC(C)(C)C(=O)NC(=S)Nc1sc2c(c1C(N)=O)CCC2	·	·	2µM*	1%	·	·
Fc1ccccc1Cn1nnc2c(NCCc3ccccn3)ncnc21	?	0%	7.9µM*	2%[38.3 µM]	-15%	-30
CCCN1CCN(C(=S)Nc2ccc([N+](=O)[O-])cc2)CC1	1	-4%	32µM*	·	·	-6
COc1cccc(C(=O)N2CCN(C(=O)c3cccs3)CC2)c1OC	?	4%	22µM*	4%[38.3 µM]	-9%	-5
Cc1nc2ccccn2c1C(=O)N/N=C/c1ccccc1[N+](=O)[O-]	1	-3%	-43%	0%[38.3 µM]	-7%	2
O=C(CSc1ccc2ccccc2c1)NCc1cccs1	2	-4%	?	15%	7.9µM*	-22
c1ccc(CNc2cc(-c3ccoc3)ncn2)cc1	·	·	22µM*	13%	·	·
Cc1cc(C)cc(NC(=O)c2ccc(CSc3nnc(C)s3)cc2)c1	6	6%	-3%	2%[38.3 µM]	-19%	21
Cc1c(C(=O)OC2CCCCCC2)[nH]c2c1C(=O)CC(c1ccc(N(C)C)cc1)C2 (centres undefined)	-1	·	·	·	·	·
CCC(C)(C)n1nnnc1CN(Cc1cccs1)Cc1cc2cc(OC)ccc2[nH]c1=O	-7	-10%	?	15%[38.3 µM]	-24%	6
COc1ccc(CCCc2nnc(SCC(=O)Nc3ccc(Cl)cc3)o2)cc1	8	·	·	·	·	·
COc1ccc(CN(CCC(c2ccccc2)c2ccco2)C(=O)c2ccco2)cc1 (centres undefined)	-6	-10%	7.9µM*	12%	28µM*	2
Cc1cnc(CNc2cc(-c3cccnc3)ncn2)cn1	·	·	-9%	8%	·	·
Cc1ccc(S(=O)(=O)N(C)CC(=O)OCc2nnc(-c3ccccc3)o2)cc1	-1	3%	?	21%[38.3 µM]	25µM*	-7
C/C(=N\Nc1ccc(C(=O)O)cc1)c1ccc(Br)cc1	·	·	6%	·	·	·
